Hit rate of the full screen: of about 190,000 compounds, about 1,300 (0.68%) were called active. This is one part of a sample in which actives are shown more often than they occur. A number with no mark means an inactive call. Rule as the data show it: active = inhibition above about 50%; inactive = the rest.
Molecular target: Mannose-6-phosphate isomerase (Homo sapiens) (UniProt P34949)
Assay: human PMI inhibitors, high substrate, primary screen, biochemical, fluorescence intensity, high mannose 6-phosphate (AID 1220)
Details: recombinant PMI enzyme, coupled fluorescence intensity; at 20 µM; active compounds read high

Mannose-6-phosphate isomerase (Homo sapiens), sequence (P34949 whole entry, looked up): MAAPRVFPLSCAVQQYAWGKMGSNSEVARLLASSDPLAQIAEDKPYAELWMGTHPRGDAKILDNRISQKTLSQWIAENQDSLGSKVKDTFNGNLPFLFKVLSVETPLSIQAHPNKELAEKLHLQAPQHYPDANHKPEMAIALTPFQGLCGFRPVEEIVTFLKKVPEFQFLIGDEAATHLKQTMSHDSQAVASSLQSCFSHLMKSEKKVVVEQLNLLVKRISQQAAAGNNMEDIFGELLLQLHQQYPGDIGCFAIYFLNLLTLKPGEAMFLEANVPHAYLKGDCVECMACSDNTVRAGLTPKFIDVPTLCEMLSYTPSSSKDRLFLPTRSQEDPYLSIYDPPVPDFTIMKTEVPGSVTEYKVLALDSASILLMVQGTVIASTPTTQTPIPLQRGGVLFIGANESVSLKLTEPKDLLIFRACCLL

| Compound | inhibition |
| --- | --- |
| c1ccc(-c2csc3ncnc(NCCCN4CCOCC4)c23)cc1 | -16.3% |
| O=C1C2C3C=CC(CC3)C2C(=O)N1/N=C/c1ccc(O)c(O)c1 (stereo not given) | -11.1% |
| Nc1cnccc1C(=O)O | 63.7% (active) |
| Cc1nn2c(c1-c1ccc(Cl)cc1)N=C(c1ccco1)CC2c1ccccc1 (stereo not given) | 0.1% |
| COc1cc(C(=O)O/N=C2/C=C(C)C(=O)C=C2C)cc(OC)c1OC | 53.5% (active) |
| CC1C2CC(C(S(=O)(=O)N3CCOCC3)C2=O)C1(C)C (stereo not given) | 8.3% |
| Cc1ccc(-c2ccc(/C=N/N3C(=O)C4C5C=CC(CC5)C4C3=O)o2)c([N+](=O)[O-])c1 (stereo not given) | 33.2% |
| O=C(O)c1cc(S(=O)(=O)N2CCOCC2)ccc1N1CCOCC1 | -9.3% |
| O=C(COC(=O)c1ccncc1)Nc1cc(Cl)c(Cl)cc1Cl | 3.3% |
| O=C1CCCC2=C1C(c1ccc(O)c(O)c1)c1c(ccc3ncccc13)N2 (stereo not given) | 52.9% (active) |
| CC1=CC(=O)C(C(C)C)=C/C1=N\OC(=O)c1cccc2nc(C)oc12 | 9.2% |
| CNC(=O)CN1C(=O)c2cccc3cccc1c23 | -3.7% |
| Cc1ccc(C(C)C)c(OCC(=O)N2CCOCC2)c1 | 4.1% |
| COc1ccc(/C=N/S(=O)(=O)CCc2ccccc2)c(OC)c1 | 7.5% |
| COc1cccc(=O)c2c(C)n(C)c(C)c12 | -5% |
| CC1(C)CC(=O)C(C=Nc2ccc(NC3=C(C#N)C(=O)CC(C)(C)C3)cc2)=C(O)C1 | 60.4% (active) |
| c1ccc(N2CCN(c3nc4ccccc4n4cnnc34)CC2)cc1 | 10% |
| CN(C)CCNC(=O)c1c(O)c2c([nH]c1=O)CCCC2 | 15.6% |
| CCCN=Cc1c(CCC)[nH]n(-c2nc3ccccc3s2)c1=O | 4.7% |
| CC(C)Cn1[nH]c2c3c(ccc2c1=O)C(=O)c1ccccc1C3=O | 60.3% (active) |
| CCCN(CCC)CCNC(=O)CCC(=O)Nc1ccc2nc(N3CCN(C)CC3)cc(C)c2c1 | 42.5% |
| Cc1ccc(C2C(C#N)=C(N)N(c3cccnc3)C3=C2C(=O)CCC3)s1 (stereo not given) | 56.7% (active) |
| CCOC(=O)CSc1nc(C)c2cc(C)c(C)cc2n1 | 1.6% |
| COc1ccc(NC2SC(=O)N(CC(=O)O)C2=O)cc1 (stereo not given) | 12.1% |
| CC1(C)Oc2ccc3ccc(=O)oc3c2/C(=C/Nc2ccc(O)cc2)C1=O | 14.8% |

| Compound | inhibition |
| --- | --- |
| CC1(C)CC(=O)C2=C(C1)OC(N)=C(C#N)C21CCN(C(=O)OCc2ccccc2)CC1 | 4.4% |
| Cc1cc(N2CCCCC2)ccc1[N+](=O)[O-] | 44.8% |
| O=C(c1ccc2c3c(cccc13)CC2)C1CCCN(Cc2ccncc2)C1 (stereo not given) | -2.1% |
| O=C(O)CC1NC(=O)N(C2CCCCC2)C1=O (stereo not given) | -10% |
| COc1cc([N+](=O)[O-])cc2cc(C(=O)NC(C)(C)C)c(=O)oc12 | 15.7% |
| C=CCn1c(N)c(C(=O)Nc2ccccc2)c2nc3ccccc3nc21 | 13.4% |
| COc1ccc(N=Cc2oc3ccc4ccccc4c3c2O)cc1 | 13.8% |
| COc1cc(NS(=O)(=O)c2ccc(C)cc2)c2ncccc2c1 | 32.6% |
| C/C(CCc1ccco1)=N\NC(=O)CNc1cccc2ccccc12 | 56% (active) |
| CCOc1ccc(/C=C2\SC(N3CCc4ccccc4C3)=NC2=O)cc1 | 3.5% |
| Cc1c(Br)c([N+](=O)[O-])nn1CC(=O)NCCc1c[nH]c2ccccc12 | 6.1% |
| CC(C)Cn1nc(NC(=O)C2CCCO2)c2cc3ccccc3nc21 (stereo not given) | 6.4% |
| Cc1ccc(N2C(=O)NC(NC(=O)C(C)(C)C)(C(F)(F)F)C2=O)cc1 (stereo not given) | 4.9% |
| CCOc1ccc2noc3c2c1C(=O)c1ccccc1-3 | 19% |
| COc1ccccc1/C=N/NC1=NCCCCC1 | 0.4% |
| N#C/C(=C\c1cc(Cl)ccc1O)C(=O)NC1CCCCC1 | 10.6% |
| NC(=O)NC(=O)CC1S/C(=N/N=C2\CSC(=O)N2)NC1=O (stereo not given) | 50.5% (active) |
| COc1ccc(CC2(CO)CCN(Cc3cccc(OC)c3OC)CC2)cc1 | 6.7% |
| Cn1c(=O)[nH]c(=O)c2[nH]c(N(Cc3ccccc3)Cc3ccccc3)nc21 | 10.1% |
| C=CCc1c(OC)ccc2ccc(=O)oc12 | 0.3% |
| CC1(C)CC2CC(C)(CN2C(=O)C23CCC(C)(C(=O)O2)C3(C)C)C1 (stereo not given) | 9.1% |
| O=[N+]([O-])c1ccc(SCc2ccco2)cc1N1CCOCC1 | 1.4% |
| Cc1ccc(S(=O)(=O)c2c(N)n(CCC(C)C)c3nc4ccccc4nc23)cc1 | 1.8% |
| CCn1c(SCC(=O)N/N=C/C=C/c2ccco2)nnc1-c1ccccc1 | -8.3% |
| COc1ccc2[nH]c(=O)c(CN(CCO)C(=O)NCc3ccccc3)cc2c1 | 3.9% |

| Compound | inhibition |
| --- | --- |
| O=C(CSc1cccc2cccc(Cl)c12)NC1=NCCS1 | 51.9% (active) |
| Cc1onc(-c2ccccc2)c1C(=O)Oc1cccnc1 | -0.5% |
| Cc1sc2nc(C(C)Nc3ccccc3N3CCOCC3)[nH]c(=O)c2c1C (stereo not given) | 26.7% |
| Cc1cc(C)c(NC(=O)COC(=O)Cc2ccsc2)c(C)c1 | -8.2% |
| CCOc1ccc(N(Cc2cc3cc(OC)ccc3[nH]c2=O)C(=O)C2CCCO2)cc1 (stereo not given) | 13.8% |
| COC1=C(Nc2ccc(C)cc2)C(=O)c2ccccc2C1=O | -3.1% |
| O=C(Nc1cccn(Cc2c(F)cccc2Cl)c1=O)NC1CCCCC1 | 17.3% |
| CCOC(=O)C1CCN(C(=S)Nc2cc(C)ccc2C)CC1 | 7.3% |
| COc1ccc(C(CNC(=O)Cc2ccccc2F)N2CCCCC2)cc1 (stereo not given) | -1.6% |
| COc1ccc2nc3ccccc3nc2c1NC(=O)c1ccc(Cl)cc1Cl | 17.8% |
| COc1ccc2o/c(=N/NC(=S)Nc3ccccc3)c(C(N)=O)cc2c1 | 7.1% |
| Cc1ccc(NC(=O)c2ccco2)c(NC(=O)C2CCCO2)c1 (stereo not given) | 11.8% |
| CCOc1ccccc1N1CCN(CC(=O)Nc2nnc(CC)s2)CC1 | -13% |
| COc1cc(NC(=S)N2CCC(C(O)(c3ccccc3)c3ccccc3)CC2)cc(OC)c1 | 52.9% (active) |
| COc1ccc(-n2c(C)cc(/C=N/Nc3nnc(C)n3N)c2C)cc1 | -12.8% |
| CCCn1c(CNc2ccccc2O)nc2ccccc21 | 34.6% |
| O=c1/c(=C/c2ccc(CNS(=O)(=O)c3ccccc3)o2)sc2n1CCN=2 | 13.7% |
| CCc1ccc(N2CSC3=C(C#N)C(c4cccs4)CC(=O)N3C2)cc1 (stereo not given) | -68.6% |
| Nc1nc(-c2ccco2)nc(N2CCCCC2)n1 | 2.4% |
| COc1ccc(NCc2ccc(OC)c(OC)c2)cc1 | 60.3% (active) |
| Cc1ccc(OCC(=O)c2ccc(Cl)s2)c([N+](=O)[O-])n1 | 55.6% (active) |
| COc1ccc(C(=S)Nc2ccc(C)cc2)cc1 | 3.8% |
| C[C@@H]1O[C@@H](OC[C@H]2O[C@@H](Oc3c(-c4ccc(O)c(O)c4)oc4cc(O)cc(O)c4c3=O)[C@H](O)[C@@H](O)[C@@H]2O)[C@H](O)[C@H](O)[C@H]1O | 18.4% |
| O=C(O)CCN1C(=O)/C(=C/c2ccc(-c3nc4ccccc4s3)o2)SC1=S | 54.7% (active) |
| CCOC(=O)C(Cc1ccc(Cl)cc1Cl)c1ccno1 (stereo not given) | 0.3% |

| Compound | inhibition |
| --- | --- |
| CCCSc1cc(NCCOC(C)=O)c([N+](=O)[O-])c2nonc12 | 57.6% (active) |
| CCNc1sc(C(=O)c2cccs2)c(N)c1-c1nc2ccccc2s1 | -5.3% |
| CCOc1ccc(NC(=O)c2ccc(-n3cccn3)nc2)cc1 | 2.9% |
| Cc1ccc(S(=O)(=O)NNC(=O)c2sccc2-n2cccc2)cc1 | -2.5% |
| CN(C)c1ccc(C=Nc2ccccc2)cc1 | -10.5% |
| COC(=O)c1ccc(CSc2ccc3nnc(-c4cccnc4)n3n2)o1 | 0.3% |
| CCOC(=O)c1cnc2ccc(OCC)cc2c1NCc1cccnc1 | 62.8% (active) |
| CCOC(=O)c1nn(-c2ccccc2F)c2nc(-c3ccco3)c(C#N)c(=O)n12 | -13.6% |
| COc1ccc(NC(=O)c2ccc3snnc3c2)cc1 | -1.3% |
| COc1ccc(NC(=S)Nc2ccc(N(C)C(C)=O)cc2)cc1 | 17.5% |
| Cc1ccc2cccc(N)c2n1 | 56.5% (active) |
| O=C(O)c1cn(Cc2cccnc2)c(=O)c2ccccc12 | 1.5% |
| C=CCn1c(SCC)nc2sc3c(c2c1=O)CCc1ccccc1-3 | 5.8% |
| N#Cc1ccccc1S(=O)(=O)N1CCN(CC(O)c2ccccc2)CC1 (stereo not given) | -12.7% |
| C=CCSC1=N/C(=C\c2cc(OCC)c(OC(C)=O)c([N+](=O)[O-])c2)C(=O)S1 | 38.8% |
| Cn1cc(C(CC(=O)O)C(=O)O)c2ccccc21 (stereo not given) | 4.1% |
| COc1ccc(/C=N\NC(=O)C2C(=O)NCC2c2ccccc2)cc1O (stereo not given) | 8.9% |
| C/C(CCc1ccco1)=N\NC(=O)CNc1c(Br)cc(Br)cc1Br | -2.7% |
| Cc1ccccc1/C=N\NC(=O)c1ccccc1-n1cccc1 | 15.6% |
| O=C(Nc1cccn2ncnc12)C(F)(F)F | -1.2% |
| COCCCNC(=S)Nc1cccc2ncccc12 | 54.4% (active) |
| O=c1cc(-c2ccccc2)c2ccccc2[nH]1 | 10% |
| N#CC1=C2SCN(Cc3ccccc3)CN2C(=O)CC1c1ccccc1F (stereo not given) | 52.1% (active) |
| Cc1cc(NC(=O)c2sc(Nc3ccc(F)c(Cl)c3)nc2N)no1 | -10.8% |
| COC(=O)c1cccc(NC(=S)N2CCN(c3ccccc3F)CC2)c1 | 4.7% |

Source: PubChem BioAssay AID1220 (Sanford-Burnham Center for Chemical Genomics, 2008)
